Data on 29 compounds can be found in PubChem BioAssay (Tox21).

Test [1] concerns the target Acetylcholinesterase (Homo sapiens) (UniProt P22303). The test is described as follows: Acetylcholinesterase (AChE) small molecule antagonists: fluorescence cell-based qHTS assay (AID 1347398; calls by dose curve; also: nearly all actives have a fitted effect of over 50% in size). The settings on record: Potency: AChE activity. In outline: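 Cells (SH-SY5Y) attached overnight, were dosed with compound or DMSO vehicle for 30 min at 37 C, and then incubated 40 min at room temperature with acetylthiocholine and Thiolite Green; green fluorescence indexed AChE activity.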

Test [2] has the same target. In words: Acetylcholinesterase (AChE) small molecule antagonists: enzyme-based qHTS assay with human liver microsomes (AID 1347399; calls by dose curve; also: nearly all actives have a fitted effect of over 60% in size). The settings on record: Potency: qHTS inhibition. In outline:
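Recombinant human AChE (50 mU/mL in the enzyme mix) and human liver microsomes (0.25 mg/mL final) were preincubated with compound and NADPH (0.25 mg/mL final) for 30 min at 37 C. Acetylthiocholine/DTNB was then added; thiocholine was read colorimetrically after 10 min at room temperature.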
On the technique in general: qHTS replaces the single test concentration by a dilution series.

Test [3] concerns the target Cytochrome P450 2D6 (Homo sapiens) (UniProt P10635). The test is described as follows: Cytochrome P450 Family 2 Subfamily D Member 6 (CYP2D6) small molecule antagonists: luciferase reporter qHTS assay (AID 1671196). Also: nearly all actives have a fitted effect of over 50% in size. In outline:
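Test chemicals meet CYP2D6 plus proluciferin substrate (10 min, RT); NADPH regenerating solution then drives turnover for 1 h. Detection reagent halts the reaction; luminescence measured after 20 min.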
(In general: Reporter assays use an easily measured gene product as a stand-in for the process of interest.)

In test [4] the target is Cytochrome P450 2C19 (Homo sapiens) (UniProt P33261). The test is described as follows: Cytochrome P450 Family 2 Subfamily C Member 19 (CYP2C19) small molecule antagonists: luciferase reporter qHTS assay (AID 1671197). Also: nearly all actives have a fitted effect of over 65% in size. Summed up: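 P450-Glo CYP2C19 system: enzyme-substrate mix with compound 10 min at room temperature, then NADPH regeneration solution, 1 h at 37C. Proluciferin-to-luciferin conversion detected by luminescence after 20 min with detection reagent; ketoconazole as positive control.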
Chain of Cytochrome P450 2C19 (Homo sapiens) (P33261 whole entry, looked up): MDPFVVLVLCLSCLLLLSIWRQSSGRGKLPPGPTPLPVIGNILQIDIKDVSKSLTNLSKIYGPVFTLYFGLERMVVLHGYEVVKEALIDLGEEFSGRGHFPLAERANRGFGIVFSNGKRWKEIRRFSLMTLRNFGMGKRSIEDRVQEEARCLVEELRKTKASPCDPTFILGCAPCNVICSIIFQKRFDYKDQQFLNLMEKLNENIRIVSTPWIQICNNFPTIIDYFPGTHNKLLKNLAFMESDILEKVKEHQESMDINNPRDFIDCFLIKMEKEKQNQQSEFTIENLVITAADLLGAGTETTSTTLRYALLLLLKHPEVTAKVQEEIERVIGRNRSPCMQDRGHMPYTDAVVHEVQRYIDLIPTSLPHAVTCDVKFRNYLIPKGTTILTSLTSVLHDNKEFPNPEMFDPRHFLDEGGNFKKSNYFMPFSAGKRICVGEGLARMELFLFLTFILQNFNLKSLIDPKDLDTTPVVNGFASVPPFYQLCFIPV

The target of test [5] is Cytochrome P450 2C9 (Homo sapiens) (UniProt P11712). The test is described as follows: Cytochrome P450 Family 2 Subfamily C Member 9 (CYP2C9) small molecule antagonists: luciferase reporter qHTS assay (AID 1671198). Also: nearly all actives have a fitted effect of over 50% in size. Summed up: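 P450-Glo proluciferin substrate with CYP2C9 enzyme; 10 min RT preincubation, then NADPH regeneration 1 h at 37C; luciferin detection reagent 20 min RT, luminescence in relative luminescence units.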
Chain of Cytochrome P450 2C9 (Homo sapiens) (P11712 whole entry, looked up): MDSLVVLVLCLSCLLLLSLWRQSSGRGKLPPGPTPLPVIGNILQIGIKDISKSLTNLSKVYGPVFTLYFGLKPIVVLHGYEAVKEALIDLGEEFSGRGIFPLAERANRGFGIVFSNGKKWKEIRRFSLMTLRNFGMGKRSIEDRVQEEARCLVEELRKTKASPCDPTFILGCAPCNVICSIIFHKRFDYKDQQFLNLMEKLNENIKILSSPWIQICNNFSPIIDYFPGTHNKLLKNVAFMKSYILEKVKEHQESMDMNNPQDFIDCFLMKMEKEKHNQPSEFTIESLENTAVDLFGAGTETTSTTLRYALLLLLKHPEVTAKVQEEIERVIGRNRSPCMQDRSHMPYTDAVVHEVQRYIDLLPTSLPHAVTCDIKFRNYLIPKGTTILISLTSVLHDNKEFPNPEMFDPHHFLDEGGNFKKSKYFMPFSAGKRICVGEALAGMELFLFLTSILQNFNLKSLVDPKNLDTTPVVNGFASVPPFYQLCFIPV

Test [6] deals with Cytochrome P450 1A2 (Homo sapiens) (UniProt P05177). In words: Cytochrome P450 Family 1 Subfamily A Member 2 (CYP1A2) small molecule antagonists: luciferase reporter qHTS assay (AID 1671199). Also: nearly all actives have a fitted effect of over 50% in size. In outline:
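Steps: enzyme-substrate mix dispensed; test compounds and furafylline control pinned in; 10 min room temperature; NADPH regeneration solution added, 1 h; reaction stopped with luciferin detection reagent; luminescence read after 20 min.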

Test [7] has as its target Voltage-gated inwardly rectifying potassium channel KCNH2 (Homo sapiens) (UniProt Q12809). The test is described as follows: Human Ether-a-go-go-Related Gene (hERG) channel small molecule antagonists: fluorescence cell-based qHTS assay (AID 1671200). Also: nearly all actives have a fitted effect of over 50% in size. Summed up:
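First, 1000 cells per well are seeded and cultured overnight at 37 C. Next, FluxOR II dye is loaded for 1 h at room temperature, protected from light. After 10 more minutes, stimulus is added and fluorescence is read.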
Background: The hERG channel carries a current that helps repolarise heart muscle cells.

Test [8] has as its target Cytochrome P450 3A4 (Homo sapiens) (UniProt P08684). In words: Cytochrome P450 Family 3 Subfamily A Member 4 (CYP3A4) small molecule antagonists: luciferase reporter qHTS assay (AID 1671201). Also: nearly all actives have a fitted effect of over 50% in size. In outline:
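Enzyme and proluciferin substrate are mixed with test chemicals for 10 min, then NADPH regeneration system drives turnover for 1 h at room temperature. A detection reagent halts the reaction; luminescence after 20 min gives relative activity.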

Structures are written as SMILES. Several values for one entry are separate records, joined by “and”; a condition that tells them apart may be missing. Identical values can stand only once. Records with an inconclusive call do not appear. The source holds several records for some structures; these can differ, active in one and inactive in another. Activity calls are given as the source filed them. Unless noted, calls follow the shape of the dose curve; as a rule, active = well fitted curve in the direction sought with a large enough effect in the repeat runs; inconclusive = weak or mixed curves; inactive = no such curve, though single readings can be large; an effect the other way counts as inactive or inconclusive.
Potency is read from the fitted curve at half-maximal effect.

Chain of Acetylcholinesterase (Homo sapiens) (P22303 whole entry, looked up): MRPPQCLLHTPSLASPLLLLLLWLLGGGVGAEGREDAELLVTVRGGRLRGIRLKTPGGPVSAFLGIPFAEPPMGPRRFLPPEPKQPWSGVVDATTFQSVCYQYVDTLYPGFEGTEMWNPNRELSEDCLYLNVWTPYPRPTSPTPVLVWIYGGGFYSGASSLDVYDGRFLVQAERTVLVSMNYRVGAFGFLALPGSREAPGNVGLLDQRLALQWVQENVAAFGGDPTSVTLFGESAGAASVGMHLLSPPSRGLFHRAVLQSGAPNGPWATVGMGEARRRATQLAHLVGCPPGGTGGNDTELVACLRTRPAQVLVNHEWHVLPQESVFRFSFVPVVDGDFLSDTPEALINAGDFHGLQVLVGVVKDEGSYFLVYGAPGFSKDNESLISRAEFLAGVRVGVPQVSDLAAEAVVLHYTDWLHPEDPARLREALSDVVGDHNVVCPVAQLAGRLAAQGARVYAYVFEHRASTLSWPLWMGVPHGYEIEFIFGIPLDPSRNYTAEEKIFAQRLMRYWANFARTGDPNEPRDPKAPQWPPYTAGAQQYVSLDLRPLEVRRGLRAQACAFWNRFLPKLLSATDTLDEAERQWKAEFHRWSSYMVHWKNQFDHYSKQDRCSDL
Chain of Cytochrome P450 2D6 (Homo sapiens) (P10635 whole entry, looked up): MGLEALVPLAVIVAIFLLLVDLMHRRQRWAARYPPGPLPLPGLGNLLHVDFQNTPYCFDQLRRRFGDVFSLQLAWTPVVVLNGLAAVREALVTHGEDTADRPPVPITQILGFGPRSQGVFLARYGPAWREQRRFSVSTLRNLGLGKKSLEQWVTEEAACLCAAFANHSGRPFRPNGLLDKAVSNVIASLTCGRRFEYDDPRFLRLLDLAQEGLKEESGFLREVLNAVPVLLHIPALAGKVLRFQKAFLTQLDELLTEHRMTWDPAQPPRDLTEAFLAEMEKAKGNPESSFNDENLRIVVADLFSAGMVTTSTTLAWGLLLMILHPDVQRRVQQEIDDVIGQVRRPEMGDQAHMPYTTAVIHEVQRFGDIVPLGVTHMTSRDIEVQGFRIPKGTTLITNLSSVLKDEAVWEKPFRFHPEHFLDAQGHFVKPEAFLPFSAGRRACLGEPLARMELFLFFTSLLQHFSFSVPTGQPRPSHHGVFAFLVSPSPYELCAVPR
Chain of Voltage-gated inwardly rectifying potassium channel KCNH2 (Homo sapiens) (Q12809 whole entry, looked up): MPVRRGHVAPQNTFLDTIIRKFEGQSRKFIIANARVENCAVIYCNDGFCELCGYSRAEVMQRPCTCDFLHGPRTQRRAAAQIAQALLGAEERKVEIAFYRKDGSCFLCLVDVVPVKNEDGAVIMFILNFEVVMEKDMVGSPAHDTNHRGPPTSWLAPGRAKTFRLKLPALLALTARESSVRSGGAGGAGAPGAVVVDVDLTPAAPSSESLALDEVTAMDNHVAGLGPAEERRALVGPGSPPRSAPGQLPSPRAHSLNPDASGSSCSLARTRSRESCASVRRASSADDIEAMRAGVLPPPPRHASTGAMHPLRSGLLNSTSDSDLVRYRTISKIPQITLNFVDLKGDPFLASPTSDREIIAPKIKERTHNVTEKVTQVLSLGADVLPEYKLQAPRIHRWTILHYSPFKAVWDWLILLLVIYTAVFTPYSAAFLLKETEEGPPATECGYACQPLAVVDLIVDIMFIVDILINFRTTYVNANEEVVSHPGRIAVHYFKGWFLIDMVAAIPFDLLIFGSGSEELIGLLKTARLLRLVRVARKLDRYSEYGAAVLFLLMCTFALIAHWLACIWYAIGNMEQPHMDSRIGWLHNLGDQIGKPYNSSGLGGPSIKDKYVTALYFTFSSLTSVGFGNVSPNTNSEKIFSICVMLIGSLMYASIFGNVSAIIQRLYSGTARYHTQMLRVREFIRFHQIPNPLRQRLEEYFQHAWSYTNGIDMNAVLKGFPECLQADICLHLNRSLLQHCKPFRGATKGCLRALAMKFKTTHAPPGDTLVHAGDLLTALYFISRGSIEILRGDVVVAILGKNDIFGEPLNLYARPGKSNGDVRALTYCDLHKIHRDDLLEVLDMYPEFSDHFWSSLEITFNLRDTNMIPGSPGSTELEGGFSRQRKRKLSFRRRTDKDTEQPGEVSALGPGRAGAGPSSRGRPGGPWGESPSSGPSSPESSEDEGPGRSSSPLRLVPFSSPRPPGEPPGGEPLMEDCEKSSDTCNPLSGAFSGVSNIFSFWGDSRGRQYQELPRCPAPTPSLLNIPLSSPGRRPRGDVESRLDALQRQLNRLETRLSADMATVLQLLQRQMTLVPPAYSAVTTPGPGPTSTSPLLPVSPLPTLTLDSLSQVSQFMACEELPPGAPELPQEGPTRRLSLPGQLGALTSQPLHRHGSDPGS
Chain of Cytochrome P450 3A4 (Homo sapiens) (P08684 whole entry, looked up): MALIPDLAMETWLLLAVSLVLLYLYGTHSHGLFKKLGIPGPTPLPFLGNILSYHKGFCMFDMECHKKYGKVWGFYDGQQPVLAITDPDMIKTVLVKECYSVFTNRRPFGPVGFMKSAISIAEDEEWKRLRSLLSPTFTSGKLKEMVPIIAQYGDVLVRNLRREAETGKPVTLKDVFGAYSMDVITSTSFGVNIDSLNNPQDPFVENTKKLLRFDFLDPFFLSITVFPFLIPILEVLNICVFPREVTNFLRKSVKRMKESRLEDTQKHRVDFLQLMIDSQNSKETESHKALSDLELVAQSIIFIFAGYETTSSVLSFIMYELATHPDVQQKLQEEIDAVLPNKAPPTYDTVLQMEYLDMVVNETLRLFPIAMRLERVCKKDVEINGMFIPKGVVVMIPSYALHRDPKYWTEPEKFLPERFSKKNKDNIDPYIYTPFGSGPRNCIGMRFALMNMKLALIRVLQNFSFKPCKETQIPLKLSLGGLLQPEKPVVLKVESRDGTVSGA
Chain of Cytochrome P450 1A2 (Homo sapiens) (P05177 whole entry, looked up): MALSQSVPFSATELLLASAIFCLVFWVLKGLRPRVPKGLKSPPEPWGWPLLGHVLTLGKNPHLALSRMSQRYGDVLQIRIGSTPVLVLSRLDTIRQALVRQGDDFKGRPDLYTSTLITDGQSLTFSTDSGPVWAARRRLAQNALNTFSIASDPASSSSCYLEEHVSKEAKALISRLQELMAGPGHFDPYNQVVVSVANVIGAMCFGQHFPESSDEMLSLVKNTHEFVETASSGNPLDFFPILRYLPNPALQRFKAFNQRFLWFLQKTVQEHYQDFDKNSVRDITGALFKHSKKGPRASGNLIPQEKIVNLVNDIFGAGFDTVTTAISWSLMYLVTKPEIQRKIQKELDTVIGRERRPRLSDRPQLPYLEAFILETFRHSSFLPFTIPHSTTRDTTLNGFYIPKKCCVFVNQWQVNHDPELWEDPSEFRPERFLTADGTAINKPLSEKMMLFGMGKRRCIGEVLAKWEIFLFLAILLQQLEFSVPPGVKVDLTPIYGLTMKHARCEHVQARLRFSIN

In the case of `Nc1cc(Cl)cc(Cl)c1`, the Potency entry in test [1], in test [2], in test [3], in test [4] and in test [5] was “inactive” each time. Besides, the Potency in test [6] was 21.6 µM (active) and 28.3 µM (active).

For `CC(=O)C1CCOC1=O` (stereo not given), the Potency entry in test [1], in test [2], in test [3], in test [4], in test [5] and in test [6] was “inactive” each time. The Potency result in test [7] and in test [8] was “inactive” in each case.

Take `O=C(O)CCCc1ccc(N(CCCl)CCCl)cc1`: the Potency result in test [1], in test [2], in test [3], in test [4], in test [5] and in test [6] was “inactive” throughout. The Potency entry in test [7] and in test [8] was “inactive” throughout.

For `Cc1cccc(C)c1N`, the Potency entry in test [1], in test [2], in test [4], in test [5], in test [6] and in test [7] was “inactive” throughout. For the same compound, the Potency entry in test [8] is “inactive”. Moreover, the Potency in test [3] was 11.1 µM (active) and inactive.

As for `O=C(O)C1C(C(=O)O)C2(Cl)C(Cl)=C(Cl)C1(Cl)C2(Cl)Cl` (stereo not given), the Potency entry in test [1], in test [2], in test [3], in test [4], in test [5] and in test [6] was “inactive” in each case. Besides, the Potency result in test [7] and in test [8] was “inactive” each time.

In the case of `O=S(=O)(O)OOS(=O)(=O)O`, the Potency result in test [1], in test [2], in test [3], in test [4], in test [5] and in test [7] was “inactive” in each case. In addition, the Potency result in test [8] is “inactive”. In addition, the Potency in test [6] was 31.6 µM (active) and inactive.

Regarding `N#Cc1ccccn1`, the Potency result in test [1], in test [2], in test [3], in test [5], in test [6] and in test [7] was “inactive” each time. For the same compound, the Potency result in test [8] was “inactive”. In addition, the Potency result in test [4] is “inactive and 71 µM (active)”.

As for `Nc1ccc([As](=O)(O)O)cc1`, the Potency result in test [1], in test [2], in test [3], in test [4], in test [5] and in test [6] was “inactive” throughout. The Potency entry in test [7] is “inactive”. Moreover, the Potency in test [8] is 34.6 µM (active) and inactive.

Consider `COP(=S)(OC)Oc1ccc(SC)c(C)c1`, for which the Potency entry in test [1], in test [2] and in test [7] was “inactive” throughout. The Potency in test [3] was 39.5 µM (active) and 39.9 µM (active); in test [4], 1.57 µM (active) and 710 nM (active) and 1.1 µM (active); in test [5] it was 7.02 µM (active) and 6.33 µM (active) and 6.92 µM (active); in test [6], 1.98 µM (active) and 2.24 µM (active) and 1.62 µM (active).

Regarding `CCOP(=S)(OCC)Oc1cc(C)nc(C(C)C)n1`, the Potency in test [1] was 35.8 µM (active) and 56.4 µM (active); in test [2] it was “inactive and 8.71 µM (active)”; in test [4] it was 56.7 µM (active) and 502 nM (active) and 692 nM (active); in test [5], 35.8 µM (active) and 2.83 µM (active) and 2.45 µM (active); in test [6], 6.33 µM (active) and 4.07 µM (active). Further, in test [3], the Potency result was “inactive”.

Turning to `CC(C)(C)C(=O)CCl`, the Potency result in test [1], in test [2], in test [3], in test [4], in test [5] and in test [6] was “inactive” each time. Moreover, the Potency result in test [7] and in test [8] was “inactive” in each case.

Turning to `CNC(=O)O/N=C/C(C)(C)S(C)=O` (stereo not given), the Potency was 57.2 nM (active) and 35.4 nM (active) in test [1]; 2.87 µM (active) and 2.51 µM (active) in test [2]. Also, the Potency entry in test [3], in test [4], in test [5], in test [6], in test [7] and in test [8] was “inactive” each time.

As for `Oc1c(Br)cc(Br)cc1Br`, the Potency result in test [1], in test [2], in test [3], in test [4], in test [7] and in test [8] was “inactive” in each case. Moreover, the Potency was 63.4 µM (active) and 39.9 µM (active) and inactive in test [5]; 35.7 µM (active) and 63.3 µM (active) and inactive in test [6].

For the compound `CNCC(O)c1ccc(O)cc1` (stereo not given), the Potency entry in test [1], in test [2], in test [5], in test [6], in test [7] and in test [8] was “inactive” each time. The Potency was 39.9 µM (active) in test [3]; 70.9 µM (active) and inactive in test [4].

For `CC[N+](=O)[O-]`, the Potency entry in test [1], in test [2], in test [3], in test [5], in test [6] and in test [7] was “inactive” in each case. The Potency result in test [8] is “inactive”. Besides, the Potency in test [4] was 72.5 µM (active) and inactive.

For `O=C(O)COc1ccccc1`, the Potency entry in test [1], in test [2], in test [3], in test [4], in test [5] and in test [6] was “inactive” in each case. Moreover, the Potency entry in test [7] and in test [8] was “inactive” each time.

For the compound `COC(C)(C)CCCC(C)C/C=C/C(C)=C/C(=O)OC(C)C` (stereo not given), the Potency result in test [1], in test [2], in test [3], in test [6], in test [7] and in test [8] was “inactive” in each case. Moreover, the Potency was 24.5 µM (active) in test [4]; 62.2 µM (active) and 17.4 µM (active) in test [5].

On to `C=CCN=C=S`, for which the Potency result in test [1], in test [2], in test [3], in test [5], in test [6] and in test [7] was “inactive” in each case. Besides, in test [8], the Potency entry is “inactive”. Moreover, the Potency in test [4] is 40.8 µM (active) and inactive.

`Cl/C=C/Cl`: the Potency entry in test [1], in test [2], in test [3], in test [4], in test [5] and in test [6] was “inactive” throughout. Further, the Potency result in test [7] and in test [8] was “inactive” in each case.

Consider `Cc1cc(O)ccc1Cl`, for which the Potency entry in test [1], in test [2], in test [3], in test [5], in test [7] and in test [8] was “inactive” in each case. In addition, the Potency in test [4] is 25.6 µM (active) and inactive; in test [6] it was 36.2 µM (active) and 44.8 µM (active) and 17.4 µM (active).

Regarding `O=[N+]([O-])c1cc([As](=O)(O)O)ccc1O`, the Potency entry in test [1], in test [2], in test [3], in test [4], in test [5] and in test [6] was “inactive” throughout. The Potency result in test [7] and in test [8] was “inactive” in each case.

Take `N#Cc1cccc(C#N)c1`: the Potency result in test [1], in test [2], in test [4], in test [5], in test [6] and in test [7] was “inactive” each time. Also, the Potency entry in test [8] was “inactive”. In addition, the Potency in test [3] was 31.2 µM (active) and inactive.

Consider `CNC(=O)Oc1cccc2ccccc12`, for which the Potency in test [1] was 3.56 µM (active); in test [2], “inactive and 89.4 µM (active)”; in test [3], 39.6 µM (active) and inactive; in test [4] it was 35.3 µM (active) and 63.3 µM (active) and 17.4 µM (active); in test [5], 28 µM (active) and inactive; in test [6], 3.14 µM (active) and 8.94 µM (active). Also, the Potency entry in test [7] and in test [8] was “inactive” each time.

Consider `Clc1cnc(Oc2ccc(Oc3ncc(Cl)cc3Cl)cc2)c(Cl)c1`, for which the Potency entry in test [1], in test [2], in test [3], in test [4], in test [5] and in test [8] was “inactive” in each case. Besides, the Potency in test [6] is 24.9 µM (active) and inactive; in test [7], 19.5 µM (active).

With `OCc1ccco1`, the Potency result in test [1], in test [2], in test [3], in test [4], in test [6] and in test [7] was “inactive” each time. Besides, in test [8], the Potency result was “inactive”. For the same compound, in test [5], the Potency entry was “inactive and 44.8 µM (active)”.

Turning to `N#CN=C(N)N`, the Potency result in test [1], in test [2], in test [3], in test [4], in test [5] and in test [6] was “inactive” in each case. Also, the Potency result in test [7] and in test [8] was “inactive” in each case.

For `Cc1cccc(C)c1NC(=O)CN1CCCC1=O`, the Potency result in test [1], in test [2], in test [3], in test [4], in test [5] and in test [6] was “inactive” each time. The Potency entry in test [7] and in test [8] was “inactive” throughout.

Consider `ClCCOCCCl`, for which the Potency result in test [1], in test [2], in test [3], in test [4], in test [5] and in test [6] was “inactive” in each case. Further, the Potency result in test [7] and in test [8] was “inactive” throughout.

As to `COP(=S)(OC)SCN1C(=O)c2ccccc2C1=O`, the Potency entry in test [1] and in test [2] was “inactive” each time. The Potency in test [3] is 35.8 µM (active) and 35.6 µM (active) and 15.5 µM (active); in test [4] it was 715 nM (active) and 710 nM (active) and 436 nM (active); in test [5], 4.02 µM (active) and 2.52 µM (active) and 1.74 µM (active); in test [6] it was 10.1 µM (active) and 10 µM (active) and 6.92 µM (active).
